Measurements reported in PubChem BioAssay AID1159580 (chemical genetic matrix, 2015).
Hit rate of the full screen: of about 5,500 compounds, about 2,000 (36%) were called active. Roughly 18% stayed inconclusive and do not appear here. No stated cut-off is given here; in the data, active means normalized growth mostly below about 0.91 (no sharp cut-off); inconclusive means no clear call, values can overlap the other calls; inactive means mostly above about 0.92. The list shows a part of the results.

Assay: chemical genetic growth profiling, strain panel (AID 1159580);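 further: tested at 20 µM; growth read once vehicle control cultures reached saturation at 30 °C; 1 = growth at the plate median or of vehicle wells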
Conditions: growth OD

Measured: normalized growth

COC(=O)[C@H]1[C@H]2C[C@@H]3c4[nH]c5cc(OC)ccc5c4CCN3C[C@H]2C[C@@H](OC(=O)c2cc(OC)c(OC)c(OC)c2)[C@@H]1OC
inactive: S. cerevisiae deletion strains, locus YKL009W, strain mrt4, stronger effect = lower value 1.02 | S. cerevisiae deletion strains, locus YKL068W, stronger effect = lower value 1.01 | S. cerevisiae deletion strains, locus YKL085W, strain MDH1 (second series), stronger effect = lower value 1.01 | S. cerevisiae deletion strains, locus YKL085W, strain MDH1, stronger effect = lower value 1.01 | S. cerevisiae deletion strains, locus YKL160W, strain elf1, stronger effect = lower value 0.961 | S. cerevisiae deletion strains, locus YKL190W, strain CNB1, stronger effect = lower value 0.967 | S. cerevisiae deletion strains, locus YKR001C, strain vps1, stronger effect = lower value 1.03 | S. cerevisiae deletion strains, locus YKR026C, strain gcn3, stronger effect = lower value 0.99 | S. cerevisiae deletion strains, locus YKR091W, strain srl3, stronger effect = lower value 0.982 | S. cerevisiae deletion strains, locus YLL001W, strain dnm1, stronger effect = lower value 1.02 | S. cerevisiae deletion strains, locus YLL026W, stronger effect = lower value 0.975 | S. cerevisiae deletion strains, locus YLL041C, strain sdh2, stronger effect = lower value 0.983 | S. cerevisiae deletion strains, locus YLR027C, strain aat2, stronger effect = lower value 0.986 | S. cerevisiae deletion strains, locus YLR039C, strain RIC1, stronger effect = lower value 1.05 | S. cerevisiae deletion strains, locus YLR058C, strain SHM2, stronger effect = lower value 0.999 | S. cerevisiae deletion strains, locus YLR102C, strain apc9, stronger effect = lower value 1 | S. cerevisiae deletion strains, locus YLR113W, strain HOG1, stronger effect = lower value 0.971 | S. cerevisiae deletion strains, locus YLR221C, strain rsa3, stronger effect = lower value 1.02 | S. cerevisiae deletion strains, locus YLR258W, strain gsy2, stronger effect = lower value 0.965 | S. cerevisiae deletion strains, locus YLR262C, strain YPT6 (second series), stronger effect = lower value 1 | S. cerevisiae deletion strains, locus YLR262C, strain YPT6, stronger effect = lower value 1.05 | S. cerevisiae deletion strains, locus YLR268W, strain sec22, stronger effect = lower value 1.04 | S. cerevisiae deletion strains, locus YLR320W, strain mms22, stronger effect = lower value 0.978 | S. cerevisiae deletion strains, locus YLR330W, strain CHS5, stronger effect = lower value 1 | S. cerevisiae deletion strains, locus YLR342W, strain FKS1 (second series), stronger effect = lower value 0.951 | S. cerevisiae deletion strains, locus YLR342W, strain FKS1, stronger effect = lower value 0.959 | S. cerevisiae deletion strains, locus YLR357W, strain rsc2, stronger effect = lower value 0.977 | S. cerevisiae deletion strains, locus YLR370C, strain arc18, stronger effect = lower value 0.976 | S. cerevisiae deletion strains, locus YLR371W, strain rom2, stronger effect = lower value 1.01 | S. cerevisiae deletion strains, locus YLR384C, strain iki3, stronger effect = lower value 0.989 | S. cerevisiae deletion strains, locus YLR418C, strain cdc73, stronger effect = lower value 0.977 | S. cerevisiae deletion strains, locus YML016C, strain PPZ1, stronger effect = lower value 1 | S. cerevisiae deletion strains, locus YML032C, strain rad52, stronger effect = lower value 1.02 | S. cerevisiae deletion strains, locus YML120C, strain ndi1, stronger effect = lower value 1 | S. cerevisiae deletion strains, locus YML124C, strain tub3, stronger effect = lower value 1.02 | S. cerevisiae deletion strains, locus YMR058W, strain fet3, stronger effect = lower value 0.986 | S. cerevisiae deletion strains, locus YMR078C, strain ctf18, stronger effect = lower value 1.01 | S. cerevisiae deletion strains, locus YMR125W, strain sto1, stronger effect = lower value 0.986 | S. cerevisiae deletion strains, locus YMR129W, stronger effect = lower value 0.981 | S. cerevisiae deletion strains, locus YMR205C, strain PFK2, stronger effect = lower value 0.982 | S. cerevisiae deletion strains, locus YMR223W, strain ubp8, stronger effect = lower value 0.995 | S. cerevisiae deletion strains, locus YMR231W, strain pep5, stronger effect = lower value 1 | S. cerevisiae deletion strains, locus YMR263W, strain SAP30, stronger effect = lower value 0.979 | S. cerevisiae deletion strains, locus YMR307W, strain GAS1, stronger effect = lower value 0.912 | S. cerevisiae deletion strains, locus YNL067W, strain RPL9B, stronger effect = lower value 0.994 | S. cerevisiae deletion strains, locus YNL071W, strain lat1, stronger effect = lower value 0.971 | S. cerevisiae deletion strains, locus YNL128W, strain TEP1, stronger effect = lower value 1 | S. cerevisiae deletion strains, locus YNL153C, strain GIM3, stronger effect = lower value 1 | S. cerevisiae deletion strains, locus YNL183C, strain NPR1, stronger effect = lower value 0.949 | S. cerevisiae deletion strains, locus YNL209W, strain ssb2, stronger effect = lower value 0.984 | S. cerevisiae deletion strains, locus YNL233W, strain BNI4, stronger effect = lower value 0.997 | S. cerevisiae deletion strains, locus YNL248C, strain rpa49, stronger effect = lower value 0.955 | S. cerevisiae deletion strains, locus YNL250W, strain rad50, stronger effect = lower value 1.01 | S. cerevisiae deletion strains, locus YNL271C, strain bni1, stronger effect = lower value 1.02 | S. cerevisiae deletion strains, locus YNL298W, strain CLA4, stronger effect = lower value 1.02 | S. cerevisiae deletion strains, locus YNL307C, strain MCK1, stronger effect = lower value 1.01 | S. cerevisiae deletion strains, locus YNL322C, strain KRE1 (second series), stronger effect = lower value 0.976 | S. cerevisiae deletion strains, locus YNL322C, strain KRE1, stronger effect = lower value 0.995 | S. cerevisiae deletion strains, locus YNR049C, strain mso1, stronger effect = lower value 0.972 | S. cerevisiae deletion strains, locus YNR052C, strain pop2, stronger effect = lower value 1 | S. cerevisiae deletion strains, locus YOL006C, strain TOP1, stronger effect = lower value 0.989 | S. cerevisiae deletion strains, locus YOL012C, strain htz1 0.714 | S. cerevisiae deletion strains, locus YOL147C, strain pex11, stronger effect = lower value 1.02 | S. cerevisiae deletion strains, locus YOR001W, strain rrp6, stronger effect = lower value 1.03 | S. cerevisiae deletion strains, locus YOR061W, strain CKA2, stronger effect = lower value 0.999 | S. cerevisiae deletion strains, locus YOR069W, strain VPS5, stronger effect = lower value 1 | S. cerevisiae deletion strains, locus YOR070C, strain gyp1, stronger effect = lower value 0.983 | S. cerevisiae deletion strains, locus YOR080W, strain dia2, stronger effect = lower value 0.982 | S. cerevisiae deletion strains, locus YOR083W, strain WHI5, stronger effect = lower value 0.948 | S. cerevisiae deletion strains, locus YOR106W, strain vam3, stronger effect = lower value 0.947 | S. cerevisiae deletion strains, locus YOR136W, strain idh2, stronger effect = lower value 1.02 | S. cerevisiae deletion strains, locus YOR144C, strain elg1, stronger effect = lower value 1.01 | S. cerevisiae deletion strains, locus YOR184W, strain ser1, stronger effect = lower value 1.04 | S. cerevisiae deletion strains, locus YOR231W, strain MKK1, stronger effect = lower value 0.983 | S. cerevisiae deletion strains, locus YOR265W, strain rbl2, stronger effect = lower value 0.988 | S. cerevisiae deletion strains, locus YOR270C, strain vph1, stronger effect = lower value 0.969 | S. cerevisiae deletion strains, locus YOR290C, strain snf2, stronger effect = lower value 0.948 | S. cerevisiae deletion strains, locus YOR316C, strain cot1, stronger effect = lower value 1.01 | S. cerevisiae deletion strains, locus YPL051W, strain arl3, stronger effect = lower value 0.979 | S. cerevisiae deletion strains, locus YPL055C, strain LGE1, stronger effect = lower value 0.972 | S. cerevisiae deletion strains, locus YPL078C, strain atp4, stronger effect = lower value 0.972 | S. cerevisiae deletion strains, locus YPL106C, strain sse1, stronger effect = lower value 0.895 | S. cerevisiae deletion strains, locus YPL240C, strain hsp82, stronger effect = lower value 0.992 | S. cerevisiae deletion strains, locus YPL241C, strain CIN2, stronger effect = lower value 0.997 | S. cerevisiae deletion strains, locus YPL256C, strain CLN2, stronger effect = lower value 0.983 | S. cerevisiae deletion strains, locus YPR119W, strain clb2, stronger effect = lower value 1.01 | S. cerevisiae deletion strains, locus YPR141C, strain kar3, stronger effect = lower value 1.02 | S. cerevisiae deletion strains, locus YPR163C, strain tif3, stronger effect = lower value 1.02 | S. cerevisiae deletion strains, locus YPR167C, strain met16, stronger effect = lower value 1.01 | S. cerevisiae deletion strains, strain wtn01, stronger effect = lower value 1.01 | S. cerevisiae strains, strain wild type, stronger effect = lower value 0.986
